# Measurements reported in PubChem BioAssay (NCATS).
# Values joined by “and” are separate entries in the source; they are usually repeats but may differ in a detail not shown here. Identical values can stand only once. Inconclusive results are not listed. Where a call stands in place of a potency, no number is given. Values without a mark were called inactive. Active and inactive are the calls of the source. Calls follow the shape of the dose curve; as a rule, active = well fitted curve in the direction sought with a large enough effect; inconclusive = small, poorly fitted or top-dose-only effect, or another doubt; inactive = no such curve, though single readings can be large; an effect the other way counts as inactive or inconclusive.
# Assays:
# [1] = Viability qHTS for spleen associated tyrosine kinase inhibitor (SYKi) naive MV4-11 cells (AID 1963823); settings: MV4-11 AML viability, CellTiter-Glo luminescence, 72 h; series mostly up to 45 µM; also: nearly all actives have a fitted effect of over 40% in size; also: potency is read from the fitted curve at half-maximal effect
# How it was run: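 qHTS, SYK inhibitor-naive MV4-11; 500 cells/well; 72 hr compound exposure, 37 C; CellTiter-Glo added, 10 min RT; luminescence read.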
# [2] = Quantitative highthroughput screen to assess conditional lethalithy of NOMO1 cells grown in RPMI1640 with untreated serum (RPMI+s) (AID 1963876); settings: NOMO1 AML cells in RPMI+serum, CellTiter-Glo viability, 48 h; series mostly up to 45.8 µM; also: nearly all actives have a fitted effect of over 35% in size; also: potency is read from the fitted curve at half-maximal effect
# How it was run: (§1)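 Each medium arm—HPLM with 10% dialyzed FBS, or RPMI1640 with 5 mM glucose and 10% untreated or dialyzed FBS—was screened against an 11-point, 3-fold compound titration for 48 h at 37 °C, with CellTiter-Glo luminescence as endpoint.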
# [3] = Quantitative highthroughput screen to assess conditional lethalithy of NOMO1 cells grown in RPMI1640 with dialyzed fetal bovine serum (RPMI+ds) (AID 1963877); settings: NOMO1 in RPMI+dialyzed FBS viability, ATP luminescence, 48 h; series mostly up to 45.8 µM; also: nearly all actives have a fitted effect of over 30% in size
# How it was run: as §1
# [4] = Cellular viability qHTS for adrenocortical cancer (ACC) cell line SW-13 (AID 1963989); settings: SW-13 ACC cells viability, CellTiter-Glo, 48 h; activity (max response): active compounds read low; also: nearly all actives have a fitted effect of over 65% in size; also: potency is read from the fitted curve at half-maximal effect;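 as to activity (max response): cells grown in serum-free medium with ITS supplement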
# How it was run: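 SW-13 cells in ITS-supplemented serum-free DMEM were plated overnight, then exposed for 48 h at 37C to compound titrations (up to 46 uM final). Viability was read by CellTiter-Glo luminescence; four-parameter logistic fits gave IC50 and efficacy.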
# [5] = Cellular viability qHTS for adrenocortical cancer (ACC) cell line NCI-H295R (AID 1963990); settings: CellTiter-Glo ATP luminescence, 48 h; series mostly up to 46.1 µM; also: nearly all actives have a fitted effect of over 60% in size; also: potency is read from the fitted curve at half-maximal effect
# How it was run: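 Luminescent ATP read-out (CellTiter-Glo, 20 min RT) after 48 h drug exposure of NCI-H295R cells; a titration up to 46 uM final. Data normalized to doxorubicin (100% inhibition) and DMSO (0%); 4-parameter fit gives IC50, max response.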
# [6] = Quantitative highthroughput screen to assess conditional lethalithy of P12 Ichikawa cells grown in RPMI1640 with dialyzed fetal bovine serum (RPMI+ds) (AID 1963880); settings: ATP luminescence, 48 h; Potency: P12-Ichikawa viability; series mostly up to 45.8 µM; also: nearly all actives have a fitted effect of over 35% in size; also: potency is read from the fitted curve at half-maximal effect
# How it was run: as §1
# [7] = Quantitative highthroughput screen to assess conditional lethalithy of P12 Ichikawa cells grown in RPMI1640 with untreated serum (RPMI+s) (AID 1963881); settings: ATP luminescence, 48 h; Potency: viability; series mostly up to 45.8 µM; also: nearly all actives have a fitted effect of over 35% in size; also: potency is read from the fitted curve at half-maximal effect
# How it was run: as §1
# [8] = Quantitative highthroughput screen to assess conditional lethalithy of SEM cells grown in Human Plasma-Like Medium with dialyzed fetal bovine serum (HPLM+ds) (AID 1963882); settings: SEM B-ALL cells in HPLM+ds, CellTiter-Glo viability, 48 h; series mostly up to 45.8 µM; also: nearly all actives have a fitted effect of over 35% in size; also: potency is read from the fitted curve at half-maximal effect
# How it was run: as §1
# [9] = Quantitative highthroughput screen to assess conditional lethalithy of SEM cells grown in RPMI1640 with unreated serum (RPMI+s) (AID 1963883); settings: SEM B-ALL cells, CellTiter-Glo viability, 48 h; series mostly up to 45.8 µM; also: nearly all actives have a fitted effect of over 35% in size; also: potency is read from the fitted curve at half-maximal effect
# How it was run: as §1
# [10] = Quantitative highthroughput screen to assess conditional lethalithy of P12 Ichikawa cells grown in Human Plasma-Like Medium with dialyzed fetal bovine serum (HPLM+ds) (AID 1963879); settings: ATP luminescence, 48 h; Potency: viability; series mostly up to 45.8 µM; also: nearly all actives have a fitted effect of over 35% in size
# How it was run: as §1
# [11] = Quantitative highthroughput screen to assess conditional lethalithy of SEM cells grown in RPMI1640 with dialyzed fetal bovine serum (RPMI+ds) (AID 1963884); settings: SEM B-ALL cells, RPMI+dialyzed FBS, CellTiter-Glo viability, 48 h; series mostly up to 45.8 µM; also: nearly all actives have a fitted effect of over 35% in size; also: potency is read from the fitted curve at half-maximal effect
# How it was run: as §1
# [12] = Quantitative highthroughput screen to assess conditional lethalithy of NOMO1 cells grown in Human Plasma-Like Medium with dialyzed fetal bovine serum (HPLM+ds) (AID 1963878); settings: NOMO1 AML cells in HPLM+ds, CellTiter-Glo viability, 48 h; series mostly up to 45.8 µM; also: nearly all actives have a fitted effect of over 35% in size
# How it was run: as §1
SMILES,Potency [1],Potency [2],Potency [3],Potency [4],Potency [5],Potency [6],Potency [7],Potency [8],Potency [9],Potency [10],Potency [11],activity (max response) [4] [%],Potency [12]
COC(=O)Nc1nc2ccc(C(=O)c3ccc(F)cc3)cc2[nH]1,731 nM (active) and 332 nM (active),inactive,inactive,0.355 µM (active),0.112 µM (active),,,,,,,,
Cc1cc(Cl)ccc1OCCCC(=O)NO,14.8 µM (active),14.8 µM (active),,,1.26 µM (active),1.48 µM (active),5.9 µM (active),9.35 µM (active),10.5 µM (active),,,,
Cc1ccccc1C(OCCN(C)C)c1ccccc1 (stereo not given),inactive,inactive,inactive,,inactive,inactive,inactive,inactive,inactive,inactive,inactive,14.3,
N#Cc1ccnc(N2C(=O)CC[C@H]2C(=O)N(c2cncc(F)c2)[C@H](C(=O)NC2CC(F)(F)C2)c2ccccc2Cl)c1,inactive,2.34 µM (active),,,inactive,,2.95 µM (active),3.31 µM (active),1.32 µM (active),,3.31 µM (active),6.3,
CN(C)CCCNC(=O)c1ccc(-c2cc(O)c3ncccc3c2)cc1,5.8 µM (active),inactive,,,12.6 µM (active),inactive,,,,inactive,,,
CC(C)(C)c1cc(NC(=O)Nc2ccc(-c3cn4c(n3)sc3cc(OCCN5CCOCC5)ccc34)cc2)no1,inactive,inactive,inactive,,inactive,inactive,inactive,,,inactive,,1.45,
Cc1cn2cc(C(=O)N(C)CCO)cc(N[C@@H]3CCOc4cccc(C)c43)c2n1,2.95 µM (active),inactive,inactive,,inactive,inactive,inactive,inactive,inactive,,inactive,-15,inactive
